Laboratory results published in ChEMBL document CHEMBL3988442, “University of Dundee, Small-Polar-MMV Screening Library” (2021).

Experiments:
[1] = molecular target: T1, Aspartate--tRNA(Asp/Asn) ligase (Mycobacterium tuberculosis (strain ATCC 25618 / H37Rv)) (UniProt P9WFW3); test: Assay for Asp RNA synthetase-1 from Mycobacterium tuberculosis; type: functional; design: scale not given: direction of the effect not stated beside the values; details: 30 µM; note: in the data most compounds retested in dose-response had high values
T1 sequence (whole entry): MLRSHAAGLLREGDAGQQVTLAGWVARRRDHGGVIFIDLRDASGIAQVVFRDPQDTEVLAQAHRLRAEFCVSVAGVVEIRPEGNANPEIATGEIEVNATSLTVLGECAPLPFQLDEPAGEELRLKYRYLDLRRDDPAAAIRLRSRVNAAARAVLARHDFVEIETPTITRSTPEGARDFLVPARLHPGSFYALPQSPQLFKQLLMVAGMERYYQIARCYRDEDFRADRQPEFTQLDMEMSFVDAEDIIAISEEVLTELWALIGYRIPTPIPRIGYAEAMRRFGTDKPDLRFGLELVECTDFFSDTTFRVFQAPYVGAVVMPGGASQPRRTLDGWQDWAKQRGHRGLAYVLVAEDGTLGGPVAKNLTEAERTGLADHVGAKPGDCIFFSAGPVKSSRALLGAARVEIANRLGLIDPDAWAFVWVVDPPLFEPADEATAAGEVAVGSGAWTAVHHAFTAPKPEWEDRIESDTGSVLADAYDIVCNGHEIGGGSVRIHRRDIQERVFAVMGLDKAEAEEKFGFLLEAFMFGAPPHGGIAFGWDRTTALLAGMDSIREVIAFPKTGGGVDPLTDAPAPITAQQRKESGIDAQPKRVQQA

[2] = molecular target: Shiga toxin 2 (Escherichia coli O157:H7) (UniProt P09385+P09386); test: E. coli 0.157:H7 Shiga Toxin SOP - stx2 screening assay; type: functional; design: scale not given: direction of the effect not stated beside the values; details: 30 µM

SMILES | Percent Effect [1] [%] | Percent Effect [2] [%]
c1ccc(NCc2cn3c(n2)CN(Cc2cccnc2)CC3)nc1 | -1.64 | -39.5
Cc1nc(CN2CCc3ncnc(C)c3CC2)cs1 | -3.93 | -9.46
CCNc1cc2c(nn1)CCN(C(=O)CC1CCCCC1)C2 | -7.97 | -4.17
CNC(=O)c1ccc(C(=O)N2CCCC(n3cc(C)cn3)C2)cn1 (centres undefined) | -5.95 | -41.9
Cc1ccc(C(=O)N2CCN(Cc3nc(C(C)C)no3)CC2)c(=O)[nH]1 | 2.27 | 26.1
Cc1ccc(CN2C[C@@H]3COC[C@H](C(=O)N4CCCCO4)[C@@H]3C2)o1 | 1.57 | -5.34
CCN1Cc2c(C(=O)NCC3CC3)ncn2-c2ccccc2S1(=O)=O | -3.35 | 8.11
O=C(O)c1cc(NS(=O)(=O)c2cccc(Cl)c2F)ccc1Cl | 0.425 | 20.1
N#CC1(C(=O)N2CCN(Cc3ccon3)CC2)CCC1 | -1.89 | 3.73
CN(CC1CCCCO1)C(=O)c1ccnc(OC2CCC2)c1 (centres undefined) | -2.11 | -8.22
CCn1nccc1CNC(=O)NC1CCCCC1 | 11.6 | -68.7
CCc1ncc2c(n1)CN(Cc1nc(-c3ccsc3)no1)CC2 | -0.759 | 13.8
COc1cc2nc3n(c(=O)c2cc1OC)CCN(C)CC3 | -1.59 | -7.54
CC(OCC(F)(F)F)C(=O)NCc1ccc(-n2cncn2)nc1 (centres undefined) | -3.63 | -8.85
Cc1nc(C)n(CC2CN(CCc3ccncc3)CCO2)n1 (centres undefined) | 1.98 | -14.2
Cc1noc(Cl)c1CC(=O)N1CCCC(n2cccn2)C1 (centres undefined) | 2.08 | 32.6
CCN1CCN(C2CCN(Cc3c(C)noc3C)CC2)C1=O | -5.48 | -30.9
CS(=O)(=O)N[C@@H]1CCO[C@]2(CCN(C(=O)C3=CCCC3)C2)C1 | 3.41 | -0.907
Cc1cnn(CC2CCCN2C(=O)Cc2n[nH]c3ccccc23)c1 (centres undefined) | -2.71 | 12.2
Cc1nc(CN2CCOC(CNc3cccnn3)C2)cs1 (centres undefined) | -1.08 | -2.07
CN1CC[C@H](c2ccccc2)[C@@H]2[C@H]1CCCCN2C(=O)c1cnccn1 | -3.68 | 3.52
CCC(=O)N(C)C1CCN(Cc2ncc(C)c(OC)c2C)CC1 | -0.759 | -19.9
O=C(NCN1CCc2ccccc2C1)c1cnccn1 | 8.37 | -18.9
CCn1c(CN(C)C)nnc1C1CCN(c2ccnc(C)c2)CC1 | 4.18 | -16.1

SMILES | Percent Effect [1] [%] | Percent Effect [2] [%]
CN(Cc1ccc(Cl)s1)C1CCCN(c2cccnn2)C1 (centres undefined) | 2.31 | -15
Cc1cccc(-c2[nH]ncc2CNCC2CCN(CC(C)O)CC2)c1 (centres undefined) | 4.15 | 20.1
CS(=O)(=O)c1ccc(C(O)CN2CCC(c3ccn[nH]3)CC2)cc1 (centres undefined) | -7.22 | -3.06
O=C(CC1CC1)N1CCn2cc(Cn3cncn3)nc2C1 | 3.1 | -11.8
NC(=O)c1cccc(CC2CCN(C(=O)CO)C2)c1 (centres undefined) | 3.02 | -19.3
Cc1noc(C)c1CNCC1CCN(CC(O)c2ccccc2)CC1 (centres undefined) | -1.06 | -21.8
CC(=O)N(C)c1nc(CN2CCCCC2Cn2cncn2)cs1 (centres undefined) | -3.1 | 9.21
Cc1occc1C(=O)N1CCC2(CCCN(CC3CCC3)C2=O)C1 (centres undefined) | -2.62 | -2.14
CC(c1cccc(S(N)(=O)=O)c1)N(C)CCc1ccccc1 (centres undefined) | 5.72 | -26.2
Cc1csc2c(N3CCC(NCCCc4ccncc4)CC3)ncnc12 | 8.8 | -69.6
Cc1noc(C(C)C)c1C(=O)NCC(c1cccc(F)c1)N(C)C (centres undefined) | -4.05 | 8.91
CC(C)CN1C(=O)c2ccc(C(=O)NCCc3c[nH]cn3)cc2C1=O | 0.813 | -22.9
Cn1ccc(C(=O)NCc2cccc(N3CCCCC3=O)c2)cc1=O | 0.417 | -29.6
O=C(c1cccnc1)N1CCn2nnc(COc3cccnc3)c2C1 | 6.79 | -23.3
Cc1cnn(C2CCCN(C(=O)c3cc(C4CC4)on3)C2)c1 (centres undefined) | -1.95 | 14.5
Cc1ccc(F)cc1NC(=O)NCC(C)N1CCOCC1 (centres undefined) | -1.14 | -35
O=S1(=O)CCCN1Cc1coc(-c2cccs2)n1 | -3.68 | 0.853
CC(=O)Nc1nc(CN2CCCC2c2cnn(C)c2)cs1 (centres undefined) | -1.4 | -28.6
O=C(c1ccc(NC2CC2)nc1)N1CCCC(n2cccn2)C1 (centres undefined) | -1.7 | 14.7
Cn1ncc2c(=O)[nH]c(CN(Cc3ccco3)C3CCCC3)nc21 | -7.5 | -31.6
CN(C)CC1CN(c2cnc3ccccc3n2)CCO1 (centres undefined) | -3.4 | -17.5
O=S(=O)(c1ccccc1)N1CCN(CCn2ccnc2)CC1 | -3.1 | 2.08
CCn1c(Cn2cncn2)nnc1C1CCN(Cc2ccncc2)CC1 | 4.98 | 0.0626
